# From PubChem BioAssay (NCI)
# About 79,000 compounds went through this panel and 15% of them were active in at least one assay; those are over-represented in the sample as a whole. Values without a mark were called inactive. The source made the active and inactive calls. Rule as the data show it: active = growth inhibition above about 70%; inactive = the rest.
# Legend:
# [1] = NCI Yeast Anticancer Drug Screen. Data for the rad52 strain (AID 147);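 also: 0% = growth of vehicle-treated control cultures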; settings: S. cerevisiae rad52 mutant growth inhibition, hits give high values
# In short: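 Here a repair-compromised yeast strain receives each compound; its growth is then quantified and normalised to vehicle-only controls.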
# [2] = NCI Yeast Anticancer Drug Screen. Data for the wt1 strain (AID 149);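 also: 0% = growth of vehicle-treated wt1 cultures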; settings: S. cerevisiae wt1 strain (SPY 50644) growth inhibition, hits give high values
# In short: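 Yeast wt1 strain exposed to compounds; growth inhibition measured relative to vehicle-treated controls.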
# [3] = NCI Yeast Anticancer Drug Screen. Data for the rad50EPP+ strain (AID 151);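 also: 0% = growth of vehicle-treated control cultures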; settings: S. cerevisiae rad50 mutant strain, hits give high values
# In short: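 Read-out is yeast growth inhibition relative to vehicle; cells used were the rad50EPP+ strain.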
# [4] = NCI Yeast Anticancer Drug Screen. Data for the mgt1 strain (AID 153); settings: S. cerevisiae mgt1 mutant growth inhibition, hits give high values
# In short: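 Measured: inhibition of mgt1 yeast growth by compound, normalized to vehicle-treated cultures.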
# [5] = NCI Yeast Anticancer Drug Screen. Data for the rad50 strain (AID 155);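 also: 0% = growth of vehicle-only cultures of the same strain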; settings: S. cerevisiae rad50 strain growth inhibition, hits give high values
# In short: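 Yeast carrying a defined DNA repair defect were exposed to test compounds, and growth was compared with vehicle-treated controls to give percent inhibition.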
# [6] = NCI Yeast Anticancer Drug Screen. Data for the mec2-1 strain (AID 157); settings: S. cerevisiae mec2-1 strain, hits give high values
# In short: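 Using mec2-1 yeast: add compound, measure growth, express inhibition versus vehicle-treated cultures.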
# [7] = NCI Yeast Anticancer Drug Screen. Data for the rad14 strain (AID 159);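 also: 0% = growth of vehicle-treated control cultures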; settings: S. cerevisiae rad14 strain growth inhibition, hits give high values
# In short: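 Yeast cells carrying a defined DNA-repair defect were exposed to compounds, and growth inhibition was calculated relative to vehicle-treated control cultures.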
# [8] = NCI Yeast Anticancer Drug Screen. Data for the CLN2oe strain (AID 163);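 also: 0% = growth of vehicle-only control cultures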; settings: S. cerevisiae CLN2oe strain, hits give high values
# In short: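 Whole-cell yeast growth assay. A strain engineered for altered cell-cycle control received compound, and inhibition relative to vehicle-treated cultures was recorded.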
# [9] = NCI Yeast Anticancer Drug Screen. Data for the cln2 rad14 strain (AID 165);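 also: 0% = growth equal to vehicle treated cultures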; settings: S. cerevisiae cln2 rad14 strain, hits give high values
# In short: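 Yeast strain cln2 rad14, bearing defects in cell cycle control and DNA repair, serves as the test system; values reflect growth inhibition compared with vehicle.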
# [10] = NCI Yeast Anticancer Drug Screen. Data for the bub3 strain (AID 167); settings: S. cerevisiae bub3 mutant strain, hits give high values
# In short: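 Compounds were applied to a genetically altered yeast strain carrying a cell-cycle control defect. Growth inhibition was scored against vehicle-treated controls.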
# [11] = NCI Yeast Anticancer Drug Screen. Data for the wt2 strain (AID 169);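 also: 0% = growth of vehicle-treated yeast cultures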; settings: S. cerevisiae wt2 strain growth inhibition, hits give high values
# In short: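 Treated yeast vs. vehicle-treated yeast: growth inhibition determined.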
# [12] = NCI Yeast Anticancer Drug Screen. Data for the mlh1 strain (AID 171);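 also: 0% = growth of vehicle-treated control cultures of the same strain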; settings: S. cerevisiae mlh1 strain growth inhibition, hits give high values
# In short: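 A yeast strain with a defined genetic lesion serves as the test organism. Cultures receive compound or vehicle, and growth is measured.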
# [13] = NCI Yeast Anticancer Drug Screen. Data for the sgs1 strain (AID 173);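 also: 0% = growth of vehicle-only control cultures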; settings: S. cerevisiae sgs1 mutant, hits give high values
# In short: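 A genetically defined yeast mutant is incubated with the test compound, and its growth is compared to that of the same strain given vehicle.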
# [14] = NCI Yeast Anticancer Drug Screen. Data for the mlh1 rad18 strain (AID 175); settings: S. cerevisiae mlh1 rad18 strain growth inhibition, hits give high values
# In short: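 Steps: expose repair-defective yeast to compound; measure growth; express inhibition against vehicle-treated controls.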
# [15] = NCI Yeast Anticancer Drug Screen. Data for the rad18 strain (AID 177); settings: S. cerevisiae rad18 mutant growth inhibition, hits give high values
# In short: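 Measured value is growth inhibition of a yeast strain bearing a DNA repair alteration, referenced to vehicle-treated cells.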
# [16] = NCI Yeast Anticancer Drug Screen. Data for the sgs1 mgt1 strain (AID 161);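 also: 0% = growth of cultures given vehicle only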; settings: S. cerevisiae sgs1 mgt1 strain, hits give high values
# In short: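 This yeast growth screen uses a strain with defined DNA-repair lesions; compound-treated growth is compared with vehicle-treated growth.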
# [17] = at 5.0 µM (retest, dose inferred, filed as 0.5)
# [18] = at 50.0 µM (retest, dose inferred, filed as 5.0)
smiles,measurement,setting,value
Nc1ccn(C2OC(CO)C3[O][Sn]([c]4ccccc4)([c]4ccccc4)[O]C32)c(=O)n1 (stereo not given),growth inhibition,[1]; at 1.2 µM,3%
same,growth inhibition,[1]; at 3.7 µM,3%
same,growth inhibition,[1]; at 11.0 µM,21%
same,growth inhibition,[1]; at 33.0 µM,46%
same,growth inhibition,[1]; at 100.0 µM,84% (active)
same,growth inhibition,[2]; at 1.2 µM,-1%
same,growth inhibition,[2]; at 3.7 µM,-1%
same,growth inhibition,[2]; at 11.0 µM,1%
same,growth inhibition,[2]; at 33.0 µM,9%
same,growth inhibition,[2]; at 100.0 µM,53%
same,growth inhibition,[3]; at 1.2 µM,1%
same,growth inhibition,[3]; at 3.7 µM,-5%
same,growth inhibition,[3]; at 11.0 µM,-1%
same,growth inhibition,[3]; at 33.0 µM,6%
same,growth inhibition,[3]; at 100.0 µM,13%
same,growth inhibition,[4]; at 1.2 µM,7%
same,growth inhibition,[4]; at 3.7 µM,3%
same,growth inhibition,[4]; at 11.0 µM,-3%
same,growth inhibition,[4]; at 33.0 µM,30%
same,growth inhibition,[4]; at 100.0 µM,85% (active)
same,growth inhibition,[5]; at 1.2 µM,4%
same,growth inhibition,[5]; at 3.7 µM,-1%
same,growth inhibition,[5]; [17],-5%
same,growth inhibition,[5]; at 11.0 µM,26%
same,growth inhibition,[5]; at 33.0 µM,61%
same,growth inhibition,[5]; [18],51%
same,growth inhibition,[5]; at 50.0 µM,95.4% (active)
same,growth inhibition,[5]; at 100.0 µM,84% (active)
same,growth inhibition,[6]; at 1.2 µM,0%
same,growth inhibition,[6]; at 3.7 µM,3%
same,growth inhibition,[6]; [17],-6%
same,growth inhibition,[6]; at 11.0 µM,4%
same,growth inhibition,[6]; at 33.0 µM,17%
same,growth inhibition,[6]; [18],34%
same,growth inhibition,[6]; at 50.0 µM,95.5% (active)
same,growth inhibition,[6]; at 100.0 µM,52%
same,growth inhibition,[7]; at 1.2 µM,1%
same,growth inhibition,[7]; at 3.7 µM,1%
same,growth inhibition,[7]; at 11.0 µM,3%
same,growth inhibition,[7]; at 33.0 µM,22%
same,growth inhibition,[7]; at 100.0 µM,78% (active)
same,growth inhibition,[8]; at 1.2 µM,1%
same,growth inhibition,[8]; at 3.7 µM,-1%
same,growth inhibition,[8]; at 11.0 µM,9%
same,growth inhibition,[8]; at 33.0 µM,11%
same,growth inhibition,[8]; at 100.0 µM,60%
same,growth inhibition,[9]; [17],-26%
same,growth inhibition,[9]; [18],-9%
same,growth inhibition,[9]; at 50.0 µM,92.1% (active)
same,growth inhibition,[10]; at 1.2 µM,1%
same,growth inhibition,[10]; at 3.7 µM,1%
same,growth inhibition,[10]; [17],-18%
same,growth inhibition,[10]; at 11.0 µM,3%
same,growth inhibition,[10]; at 33.0 µM,19%
same,growth inhibition,[10]; [18],41%
same,growth inhibition,[10]; at 50.0 µM,95.9% (active)
same,growth inhibition,[10]; at 100.0 µM,75% (active)
same,growth inhibition,[11]; at 1.2 µM,0%
same,growth inhibition,[11]; at 3.7 µM,0%
same,growth inhibition,[11]; at 11.0 µM,5%
same,growth inhibition,[11]; at 33.0 µM,31%
same,growth inhibition,[11]; at 100.0 µM,79% (active)
same,growth inhibition,[12]; at 1.2 µM,-1%
same,growth inhibition,[12]; at 3.7 µM,0%
same,growth inhibition,[12]; at 11.0 µM,6%
same,growth inhibition,[12]; at 33.0 µM,33%
same,growth inhibition,[12]; at 100.0 µM,70% (active)
same,growth inhibition,[13]; at 1.2 µM,0%
same,growth inhibition,[13]; at 3.7 µM,0%
same,growth inhibition,[13]; at 11.0 µM,9%
same,growth inhibition,[13]; at 33.0 µM,44%
same,growth inhibition,[13]; at 100.0 µM,89% (active)
same,growth inhibition,[14]; [17],-22%
same,growth inhibition,[14]; [18],87% (active)
same,growth inhibition,[14]; at 50.0 µM,95.2% (active)
same,growth inhibition,[15]; at 1.2 µM,3%
same,growth inhibition,[15]; at 3.7 µM,8%
same,growth inhibition,[15]; at 11.0 µM,27%
same,growth inhibition,[15]; at 33.0 µM,67%
same,growth inhibition,[15]; at 100.0 µM,88% (active)
COC(=O)c1ccc(NCC2=CC(=O)C=CC2=O)cc1O,growth inhibition,[1]; at 1.2 µM,13%
same,growth inhibition,[1]; at 3.7 µM,34%
same,growth inhibition,[1]; at 11.0 µM,80% (active)
same,growth inhibition,[1]; at 33.0 µM,97% (active)
same,growth inhibition,[1]; at 100.0 µM,92% (active)
same,growth inhibition,[2]; at 1.2 µM,-14%
same,growth inhibition,[2]; at 3.7 µM,2%
same,growth inhibition,[2]; at 11.0 µM,68%
same,growth inhibition,[2]; at 33.0 µM,97% (active)
same,growth inhibition,[2]; at 100.0 µM,93% (active)
same,growth inhibition,[3]; at 1.2 µM,17%
same,growth inhibition,[3]; at 3.7 µM,63%
same,growth inhibition,[3]; at 11.0 µM,89% (active)
same,growth inhibition,[3]; at 33.0 µM,97% (active)
same,growth inhibition,[3]; at 100.0 µM,92% (active)
same,growth inhibition,[4]; at 1.2 µM,9%
same,growth inhibition,[4]; at 3.7 µM,30%
same,growth inhibition,[4]; at 11.0 µM,77% (active)
same,growth inhibition,[4]; at 33.0 µM,97% (active)
same,growth inhibition,[4]; at 100.0 µM,91% (active)
same,growth inhibition,[5]; at 1.2 µM,12%
same,growth inhibition,[5]; at 3.7 µM,32%
same,growth inhibition,[5]; [17],12%
same,growth inhibition,[5]; at 11.0 µM,75% (active)
same,growth inhibition,[5]; at 33.0 µM,95% (active)
same,growth inhibition,[5]; [18],96% (active)
same,growth inhibition,[5]; at 50.0 µM,91% (active)
same,growth inhibition,[5]; at 100.0 µM,93% (active)
same,growth inhibition,[6]; at 1.2 µM,-2%
same,growth inhibition,[6]; at 3.7 µM,17%
same,growth inhibition,[6]; [17],13%
same,growth inhibition,[6]; at 11.0 µM,70% (active)
same,growth inhibition,[6]; at 33.0 µM,97% (active)
same,growth inhibition,[6]; [18],98% (active)
same,growth inhibition,[6]; at 50.0 µM,93.2% (active)
same,growth inhibition,[6]; at 100.0 µM,89% (active)
same,growth inhibition,[7]; at 1.2 µM,33%
same,growth inhibition,[7]; at 3.7 µM,61%
same,growth inhibition,[7]; at 11.0 µM,98% (active)
same,growth inhibition,[7]; at 33.0 µM,98% (active)
same,growth inhibition,[7]; at 100.0 µM,92% (active)
same,growth inhibition,[16]; [17],50%
same,growth inhibition,[16]; [18],98% (active)
same,growth inhibition,[16]; at 50.0 µM,93.5% (active)
same,growth inhibition,[8]; at 1.2 µM,8%
same,growth inhibition,[8]; at 3.7 µM,33%
same,growth inhibition,[8]; at 11.0 µM,78% (active)
same,growth inhibition,[8]; at 33.0 µM,96% (active)
same,growth inhibition,[8]; at 100.0 µM,93% (active)
same,growth inhibition,[10]; at 1.2 µM,-3%
same,growth inhibition,[10]; at 3.7 µM,10%
same,growth inhibition,[10]; [17],66%
same,growth inhibition,[10]; at 11.0 µM,20%
same,growth inhibition,[10]; at 33.0 µM,95% (active)
same,growth inhibition,[10]; [18],98% (active)
same,growth inhibition,[10]; at 50.0 µM,91.1% (active)
same,growth inhibition,[10]; at 100.0 µM,93% (active)
same,growth inhibition,[11]; at 1.2 µM,20%
same,growth inhibition,[11]; at 3.7 µM,56%
same,growth inhibition,[11]; at 11.0 µM,94% (active)
same,growth inhibition,[11]; at 33.0 µM,97% (active)
same,growth inhibition,[11]; at 100.0 µM,92% (active)
same,growth inhibition,[12]; at 1.2 µM,17%
same,growth inhibition,[12]; at 3.7 µM,51%
same,growth inhibition,[12]; at 11.0 µM,90% (active)
same,growth inhibition,[12]; at 33.0 µM,98% (active)
same,growth inhibition,[12]; at 100.0 µM,94% (active)
same,growth inhibition,[13]; at 1.2 µM,3%
same,growth inhibition,[13]; at 3.7 µM,30%
same,growth inhibition,[13]; at 11.0 µM,76% (active)
same,growth inhibition,[13]; at 33.0 µM,97% (active)
same,growth inhibition,[13]; at 100.0 µM,91% (active)
same,growth inhibition,[14]; [17],0%
same,growth inhibition,[14]; [18],93% (active)
same,growth inhibition,[14]; at 50.0 µM,92.2% (active)
same,growth inhibition,[15]; at 1.2 µM,18%
same,growth inhibition,[15]; at 3.7 µM,32%
same,growth inhibition,[15]; at 11.0 µM,85% (active)
same,growth inhibition,[15]; at 33.0 µM,97% (active)
same,growth inhibition,[15]; at 100.0 µM,95% (active)
